RORg inh = blocks mouse ROR gamma transcriptional activity | P51450 | Drosophila S2 Gal4-RORgamma UAS-luciferase reporter, 20 h | Potency, µM (series often up to 53.6 µM), for the others: top-dose activity change, negative = inhibition, most hits filed as inhibitors | 5.4% of 310,000 active | AID 2551; further: potency means the concentration at half of the fitted maximal effect; on the % scale 0 is the no-effect control and ±100 the full control effect; nearly all actives have a fitted effect of over 60% in size
Target sequence (P51450 whole entry, looked up, the tested form may be a part): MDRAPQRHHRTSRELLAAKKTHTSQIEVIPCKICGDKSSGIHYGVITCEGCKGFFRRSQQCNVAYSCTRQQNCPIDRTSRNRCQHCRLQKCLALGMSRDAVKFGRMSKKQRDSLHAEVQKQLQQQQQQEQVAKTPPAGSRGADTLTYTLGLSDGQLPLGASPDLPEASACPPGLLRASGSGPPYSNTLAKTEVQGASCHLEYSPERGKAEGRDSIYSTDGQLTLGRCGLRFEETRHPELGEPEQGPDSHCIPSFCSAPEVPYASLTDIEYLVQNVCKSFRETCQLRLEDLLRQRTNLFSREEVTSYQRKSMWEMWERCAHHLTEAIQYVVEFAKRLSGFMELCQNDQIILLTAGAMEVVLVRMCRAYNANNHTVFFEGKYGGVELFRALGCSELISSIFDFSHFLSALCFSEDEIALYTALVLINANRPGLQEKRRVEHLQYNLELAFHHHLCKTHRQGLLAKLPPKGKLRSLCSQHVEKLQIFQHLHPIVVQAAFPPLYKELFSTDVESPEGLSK
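Stably transfected Drosophila Schneider cells are the test system, with ROR gamma fused to Gal4 and luciferase under UAS control; luminescence is read after 20 hr of 700 uM copper sulfate induction at ambient temperature.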
Gal4-VP16 FLuc = counter-screen for ROR gamma inhibitors: Gal4-VP16 reporter; Drosophila S2 Gal4-VP16 UAS-luciferase, luminescence, 20 h; Potency, µM (top dose mostly 53.6 µM), for inactives: at the highest dose activity, negative = inhibition, actives largely listed as inhibitors; 3.5% of 310,000 active; AID 2546;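 further: Gal4-VP16 expression switched on by copper sulfate through the metallothionein promoter; potency means the concentration at half of the fitted maximal effect; on the % scale 0 is the no-effect control and ±100 the full control effect; nearly all actives have a fitted effect of over 50% in size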
IL-1B inflam inh = blocks inflammasome-driven IL-1 beta release | THP-1 LPS/ATP IL-1B secretion, AlphaLISA, 16 h; active compounds read low | activity change, % at 57.5 µM | 4.7% of 360,000 active | AID 743279; in the data active means activity change below about -50%; inconclusive means mostly about -30% to -49%; further: on the % scale 0 is the no-effect control and ±100 the full control effect
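Secreted IL-1B measured by AlphaLISA bead assay after 16 h compound exposure of THP-1 cells; compounds (final up to 57.5 uM) added 1 h before LPS (250 ng/mL) and ATP (1.25 mM) stimulation; lower signal means less secretion.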
MCF10A rerep = induces DNA re-replication in MCF 10a normal breast cells; MCF 10A DNA re-replication, Hoechst nuclear intensity, 48 h; 2.9% of 350,000 active; Potency, µM (top dose mostly 46.1 µM), for the others: at the top dose activity, positive = re-replication, most hits filed as activators; further: potency means the concentration at half of the fitted maximal effect; % of control where 0% means no effect; nearly all actives have a fitted effect of over 50% in size
SW480 rereplic = DNA re-replication induction in SW480 cells | SW480 DNA re-replication, Hoechst DNA content imaging, 48 h | Potency, µM (series often up to 46.1 µM), without a hit: at the highest dose re-replication activation, actives largely listed as activators | 1.8% of 340,000 active | AID 624297; further: potency means the concentration at half of the fitted maximal effect; % of control where 0% means no effect; nearly all actives have a fitted effect of over 55% in size
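Treated cells incubate 48 hr (37 C, 5% CO2), are stained 40 min with Hoechst, and nuclear fluorescence is enumerated; a rise in nuclei with high DNA signal marks re-replication.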
* marks the source's active call; other numbers are inactive results; i = inactive; u = inconclusive; x = no result given; [ ] = remark or other dose. Rows were chosen to be rich in hits. Some 11% of all compounds tested hit in one or more screens of this group. Unless noted, the call rests on the fitted dose curve; in most records, active means well fitted curve in the direction sought with a large enough effect; inconclusive means small, poorly fitted or top-dose-only effect, or another doubt; inactive means no such curve, though single readings can be large; an effect the other way counts as inactive or inconclusive.

SMILES | RORg inh | Gal4-VP16 FLuc | IL-1B inflam inh | MCF10A rerep | SW480 rereplic
CC1(Cc2ccccc2OC(F)(F)F)C(=O)Nc2c(Cl)ccc(Cl)c21 (centres undefined) | x | x | 22.3 | x | x
C/C(=N\NC(=O)c1cc(Cl)ccc1O)c1ccc(Br)s1 | 6.31µM* | 2.51µM* | 17.8 | u | x
N=c1c(C(=O)NCc2ccccc2)cc2c(=O)n3ccccc3nc2n1Cc1ccco1 | u | u | u | 12.6µM* | 15.8µM*
COc1ccc(OC)c(Nc2cc3ccccc3c(=O)[nH]2)c1 | x | x | 62.6 | 16.4µM* | 20.6µM*
CCCCCCn1ccc(=N)cc1 | -35.6% | 7.08µM* | -12.0 | 2.4% | -4.6%
COC(=O)c1ccc(Cn2cc(Cl)cn2)cc1 | 1.4%[10 µM] | -8.4% | u | 0.9% | -6.5%
O=c1c2ccccc2sn1-c1ccc(Cl)cc1Cl | x | x | -105.5* | x | x
CC(OC(=O)c1cnccn1)C(=O)c1ccccc1 (centres undefined) | x | x | -2.4 | -1.9% | -5.0%
C=CCNC(=S)Nc1ccc(N(C)C)cc1 | 11.2µM* | u | 14.4 | -1.2% | -12.3%
S=C(Nc1ccc(Cl)c(Cl)c1)N1CCOCC1 | -36.2% | 5.8% | 0.0 | 0.4% | -4.2%
CCN(CC)c1ccc2c(-c3ccc(S(=O)(=O)O)cc3S(=O)(=O)[O-])c3ccc(=[N+](CC)CC)cc-3oc2c1 | -33.6% | u | 27.5 | -17.8% | -3.0%
Nc1c(C(=O)N/N=C/c2cccnc2)oc2nc(-c3ccccc3)cc(-c3ccco3)c12 | -28.4% | 7.4% | x | 18.4µM* | u
Cc1ccc(C2N=C(N)Nc3nc4ccccc4n32)cc1 (centres undefined) | -10.9% | 0.9% | -4.8 | 2.1% | -0.4%
CC(=O)c1ccc(OC2(C)CCN(Cc3cc4ccccc4[nH]3)C2)cc1 (centres undefined) | x | x | 17.2 | x | x
COc1ccc(C(=O)Nc2nccs2)cc1OC | 11.1% | u | 6.9 | 10.6% | 1.0%[9.22 µM]
COc1ccc(-c2c(-c3ccc(O)cc3O)n[nH]c2C)cc1OC | -29.0% | 1.0% | 15.9 | u | u
C/C(=N/NC(=O)c1ccc(Cl)s1)c1cccnc1 | 12.6µM* | u | -8.7 | 9.9% | 9.3%
C/C=C/C1=CC(=O)C[C@H](c2ccc(OC)c(OC)c2)C1 | x | x | -97.5* | 14.8% | 6.9%[9.22 µM]
CCOC(=O)C(C(=O)Nc1nc2ccccc2s1)C1CCCCC1 (centres undefined) | 5.01µM* | -1.0% | 40.4 | u | 4.5%
Cc1ccc(C(C)NC(=O)c2cc3cc(Br)ccc3oc2=N)cc1 (centres undefined) | 15.6% | 1.9% | i | u | -2.9%
CNc1ncnc2c1ncn2[C@H]1CN(Cc2ccco2)C[C@@H](CO)O1 | x | x | 33.1 | x | x
O=C(CCCOc1ccc(Cl)cc1Cl)N/N=C/c1ccccc1 | -16.9% | u | -20.7 | u | 1.64µM*
Cc1c(Cl)cccc1N/C(SCC(=O)N1CCCCCC1)=C(/C#N)c1nc2ccccc2s1 | 8.91µM* | -22.8% | -93.5* | u | 14.6µM*
CC(CC(=O)Nc1ccc(Cl)c([N+](=O)[O-])c1)c1ccccc1 (centres undefined) | u | -11.4% | -90.5* | u | u
CCCCCCCCCCCCCCCC[n+]1ccc(/C=N/O)cc1 | u | 7.08µM* | -100.1* | 2.59µM* | 20.6µM*
SMILES | RORg inh | Gal4-VP16 FLuc | IL-1B inflam inh | MCF10A rerep | SW480 rereplic
CC(=O)Nc1cccc(-c2cc(NC(C)=O)c3ncc(-c4ccc(C(C)=O)cc4)n3c2)c1 | x | x | 0.0 | x | x
N#CC1=C(N)NC(SCC(=O)c2ccc(Br)cc2)=C(C#N)C12CCCCC2 | u | -29.8% | -6.7 | u | u
CCOC(=O)c1cc2c(c(-c3cccc(C#Cc4ccc(OC)c(OC)c4)c3)n1)[C@@H](CCO)N(S(=O)C(C)(C)C)C2 (some centres undefined) | x | x | -28.3 | x | x
COc1nc(Nc2nc3ccccc3c(=O)[nH]2)nc2ccc(C)cc12 | u | 5.01µM* | -82.0* | u | 4.61µM*
CSc1nnc(NC(=O)c2nc(S(=O)(=O)Cc3ccccc3)ncc2Cl)s1 | 12.6µM* | u | -100.5* | u | u
CCOC(=O)C1(C)CCCN(C(=O)c2ccccc2F)C1 (centres undefined) | x | x | -15.4 | x | x
COc1ccccc1CC(=O)OC(C)C(=O)Nc1ccc(S(=O)(=O)N2CCCCC2)cc1 (centres undefined) | x | x | 10.5 | 5.8% | 2.8%
COc1ccc2c(c1)O[C@@H]1c3ccc(OC)cc3OCC21 (some centres undefined) | 25.3% | -2.4% | x | x | x
CC(C)C(=O)OC/C(O)=C(\C#N)c1nc2ccccc2[nH]1 | 6.31µM* | 10µM* | 80.4 | 8.4% | -8.0%
COc1ccccc1-c1ccc([C@@H]2C[C@H]3[C@H](CON3C)CN2C(=O)c2ccco2)cc1 | x | x | 18.0 | x | x
COc1ccc(F)cc1C(=O)C1CCCN(Cc2cccn2-c2cccnc2)C1 (centres undefined) | -11.3% | -6.9% | 11.8 | 8.8% | 4.3%
Clc1ccc(CSc2nnc(-c3ccc4c(c3)OCO4)o2)cc1 | 35.0% | 9.8% | -8.6 | 4.3% | -2.0%
Cc1ccc(Cl)c(N/C=C/C(=O)c2ccccc2)c1 | -34.6% | u | 31.1 | 13.6% | -5.8%
O=C(Nc1ccc(Cl)cc1)Nc1cc([N+](=O)[O-])ccc1F | u | u | 12.7 | 17.9% | 5.5%
Nc1ccc(S(=O)(=O)Nc2cccc3cccnc23)cc1 | 3.98µM* | 11.2µM* | x | x | x
Cc1ccc(S(=O)(=O)NCC2CCC(C(=O)NCCCN3CCCC3=O)CC2)cc1 (centres undefined) | 4.0% | -3.0% | -11.1 | -1.6% | -3.1%
CCOc1ccccc1C=NNC(=O)C(=O)NN=Cc1ccccc1OCC | x | x | 25.0 | -5.6% | -12.9%
CCOC(=O)c1cnc2c(ccc3ccccc32)c1Cl | -20.6% | 26.9% | -12.1 | -10.4% | 0.7%
Cc1ccccc1C(=O)NC(=S)Nc1ccccc1[N+](=O)[O-] | 6.31µM* | u | u | -11.1% | -23.4%
O=C(CSc1nnc(CNc2ccc(Cl)cc2)o1)Nc1nc2c(s1)CCCC2 | 11.2µM* | u | -15.6 | 7.7% | -2.2%

Screening results: PubChem BioAssay, National Center for Advancing Translational Sciences (NCATS)
